# Compound activity as filed in PubChem.
# An excerpt weighted towards active compounds, which were near 2.7% of everything screened.
# MITF TRPM1 inh = inhibitors of MITF-dependent TRPM1 promoter reporter, primary screen, cell-based, SK-MEL-5, single point, luciferase; SK-MEL-5 TRPM1 promoter luciferase, 24 h; inhibition, % at 12.5 µM; 0.83% of 330,000 active;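 active = mean inhibition across replicates of 60% or more, whatever share of single replicates reaches that level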
# Shn3 inh set2 = reduction of Shn3 3'UTR firefly luciferase signal, primary screen, Schnurri-3 inhibitor project, cell-based, Clone20 osteoblasts, set 2; Clone20 osteoblast Shn3 3'UTR firefly luciferase, 24 h; inhibition, % at 12.5 µM; 0.52% of 360,000 active;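 active = mean inhibition of at least 75% with every replicate also reaching 75%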;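 also: 0% = median of neutral control wells and 100% = pilot-screen positive control compound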
# Peg3 promoter = Peg3 promoter-driven luciferase inhibitors, primary screen, cell-based, HeLa, luciferase luminescence. HeLa PEG-Prom luciferase reporter, overnight. inhibition, % at 20 µM. 1.7% of 360,000 active;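 active = inhibition of at least 50% at 20 µM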
# HIF-2a block = HIF-2a reporter inhibitors, primary screen, luminescence, 786-0 RCC cells; 786-0 RCC cells HIF-2a reporter, luciferase luminescence, overnight; inhibition, % at 18.8 µM; 0.72% of 360,000 active; AID 624352, 2012;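 active = inhibition of the luminescence signal of 40% or more relative to plate controls, in a single-dose primary screen at 18.75 µM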
# KKLEB tox = cytotoxicity in KKLEB CF airway cells, primary screen, cytotoxicity control for CF NF-kB inhibitor project, cell-based, uHTS, fluorescence assay plates | AID 602141, 2011 | 0.36% of 360,000 active | activity change (cytotoxicity), % at 5 µM | KKLEB CF airway cells viability, ATPlite luminescence, overnight; stronger effect = lower value; cells stimulated with P. aeruginosa culture filtrate;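 active = corrected activity change at or below -50% at 5 µM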
# CF NFkB inh = inhibitors of PAF-induced NF-kB signaling, primary screen, cell-based, GFP fluorescence, uHTS; KKLEB NF-kB-GFP reporter, GFP fluorescence overnight; inhibition, % at 5 µM; 0.86% of 360,000 active;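 active = at least 50% inhibition at 5 µM, scaled per plate between neutral and stimulator controls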;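 also: PAF is a Pseudomonas aeruginosa culture filtrate used as stimulus; plate controls were PAF-stimulated DMSO wells for no effect and unstimulated DMSO wells for full effect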
# Mdm2-MdmX confirm = retested Mdm2-MdmX interaction blockers, confirmation, cell-based, luminescence, single concentration, set 2. 99% of 740 active. SaOS-2 split-luciferase Mdm2/MdmX complementation. shares compounds with HIF-2a block. inhibition, % at 8 µM;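 active = mean inhibition of the luminescence signal across two replicates at or above 26 percent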
# HIF-2a conf = HIF-2a reporter inhibitor retest, confirmation, luminescence, 786-0 RCC cells; 56% of 1,800 active; inhibition, % at 18.8 µM; shares compounds with HIF-2a block; HIF-2a luciferase reporter luminescence, overnight;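 active = mean inhibition across four replicates of at least 40 percent at the single tested concentration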
# HIF-1a counter = HIF-1a luciferase reporter signal reduction – MiaPaCa-2 cells, single concentration, counter-screen for HIF-2a inhibitor project, confirmation; shares compounds with HIF-2a block; MiaPaCa-2 HIF-1a luciferase reporter, desferoxamine, overnight; inhibition, % at 18.8 µM; 72% of 1,800 active; AID 651589, 2012;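 active = mean inhibition of the reporter signal across four replicates at the single tested dose of 50% or more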
# An asterisk follows results filed as active; x = no result given.
SMILES,MITF TRPM1 inh,Shn3 inh set2,Peg3 promoter,HIF-2a block,KKLEB tox,CF NFkB inh,HIF-2a conf,HIF-1a counter,others
CC(=O)OCCNc1cc(Sc2nc3ccccc3[nH]2)c2nonc2c1[N+](=O)[O-],80.3*,97.6*,113.4*,95.2*,-15.5,62.9*,77.5*,71.0*,
COc1cc(NCCCC(C)N)c2ncccc2c1 (centres undefined),9.2,-3.7,44.7,83.8*,-9.7,-12.2,18.9,90.1*,
COc1ccc(N=C2S/C(=C\c3ccc(Cl)c([N+](=O)[O-])c3)C(=O)N2CCN(C)C)cc1,14.1,46.7,105.5*,79.2*,-14.5,49.7,3.9,101.4*,
N=c1c2c(-c3ccccc3)c(-c3ccccc3)n(Cc3ccco3)c2ncn1CCCn1ccnc1,88.2*,11.1,66.0*,69.4*,-20.5,21.3,16.3,74.4*,
O=C(Nc1cccc2ccccc12)c1ccc(F)cc1,-18.6,-7.7,-135.4,-94.7,6.1,-11.1,x,x,
CCOC(=O)Cc1ccc(Nc2nc(NCc3ccccc3)nc3ccsc23)cc1,x,67.4,31.3,17.1,-7.6,17.4,x,x,
CCOC(=O)c1sc(NC(=O)c2cc(-c3ccc(C)cc3)nc3ccccc23)c(C#N)c1C,26.5,13.4,2.1,-7.9,-61.6*,49.9,x,x,Mdm2-MdmX confirm=97.2*
COC(C(=O)Nc1ccccc1C(=O)N1CCOCC1)c1ccccc1 (centres undefined),-5.1,3.5,0.1,15.9,23.7,-19.9,x,x,
CC(=O)OCCCNc1cc(Sc2nc3ccccc3s2)c2nonc2c1[N+](=O)[O-],22.3,101.2*,105.0*,32.1,2.5,2.1,x,x,Mdm2-MdmX confirm=103.2*
COc1ccc(C2CCc3cc4c(cc3C2=NO)OCO4)cc1OC (centres undefined),x,14.9,13.0,14.9,3.8,8.7,x,x,
C=CC[C@@H](CC(=O)N(CCO)Cc1ccccc1)C(=O)N[C@@H](COC(=O)[C@@H](CC=C)Cc1ccc(F)cc1)Cc1c[nH]c2ccccc12,7.1,30.1,43.3,14.9,-5.6,29.7,x,x,
COc1cccc(/C=C2/CCC(CN(C)C)C2=O)c1 (centres undefined),97.5*,77.6,95.8*,59.8*,11.4,-71.2,20.6,103.4*,
Clc1ccc2nnnc(-c3ccccc3)c2c1,-9.4,-28.6,17.2,83.0*,2.0,6.7,71.2*,103.2*,
Cc1ccc(S(=O)(=O)Nc2cccc3cccnc23)cc1,83.2*,26.5,109.1*,81.3*,6.4,56.7*,65.9*,-178.8,Mdm2-MdmX confirm=103.2*
Cc1ccc(OCc2ccc(C(=O)Nc3nc4ccccc4n3Cc3ccccc3)o2)c([N+](=O)[O-])c1,9.3,32.6,14.7,1.1,-33.2,23.5,x,x,
CCOC(=O)C(=O)NC1CC=CCC1c1ccc2c(c1)OCO2 (centres undefined),2.8,37.0,-8.3,-0.3,11.3,0.7,x,x,
Cc1cc(C)n(-c2ncc(C#N)cn2)n1,13.6,8.0,-0.9,49.5*,13.9,0.9,4.3,-2.8,
O=C(CCl)Nc1ccc(-c2ccccc2)cc1,65.1*,44.9,104.4*,15.4,-16.1,33.2,x,x,Mdm2-MdmX confirm=102.2*
CC(C)C[C@H]1CN(CCCC[C@H]2CNC(=O)C(=O)N2CCc2ccccc2)C(=O)C(=O)N1CCc1ccccc1,x,x,x,-4.9,x,x,x,x,
